Each structure is given as a SMILES string. The source made the active and inactive calls. Unless noted, how the calls were made is not given here.

Assay [1] in a line: A549 cell viability effects, profiling panel, calcein-AM fluorescence, 48 h, basal (AID 1162). Further: test concentration not given here. The conditions noted are these: higher = more signal.
Assay [2] in a line: adipocyte viability effects, profiling panel, cell-based, 3T3-L1 adipocytes, calcein-AM fluorescence, 48 h, basal (AID 1163). Further: test concentration not given here. The conditions noted are these: 3T3-L1 adipocytes viability, higher = more signal.
A short description of assay [3]: HepG2 cell viability effects, profiling panel, calcein-AM fluorescence, 48 h, basal (AID 1164). Further: test concentration not given here. The conditions noted are these: higher = more signal.
A short description of assay [4]: MM1S cell viability effects, profiling panel, calcein-AM fluorescence, 48 h, basal (AID 1165).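 Further: viability of MM1S multiple myeloma cells under basal unstimulated conditions; test concentration not given here.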 As to conditions: higher = more signal.
Assay [5] can be described thus: basal RPMI8226 viability, no added stimulus, profiling panel, cell-based, calcein-AM fluorescence, 48 h, PK04 Diversity Set (AID 1166).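 Further: cells grown under basal conditions without added stimulus; test concentration not given here.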 The conditions noted are these: RPMI8226 myeloma viability, higher = more signal.
Assay [6] is described as follows: basal HepG2 mitochondrial membrane potential changes, profiling panel, cell-based, JC-1 fluorescence, 24 h, 100 nL compound (AID 1167). Further: test concentration not given here. The conditions noted are these: higher = more signal.
The nature of assay [7]: basal 3T3-L1 adipocyte mitochondrial potential changes, profiling panel, cell-based, JC-1 fluorescence, 3T3-L1 adipocytes, 24 h, 100 nL compound (AID 1168). Further: test concentration not given here. The conditions noted are these: JC-1 mitochondrial fluorescence, higher = more signal, called active from +8 up or from −8 down.
The nature of assay [8]: basal RPMI8226 mitochondrial membrane potential changes, profiling panel, cell-based, JC-1 fluorescence, 24 h, 100 nL compound (AID 1169). Further: test concentration not given here. As to conditions: RPMI8226 myeloma, JC-1 mitochondrial potential fluorescence, higher = more signal.
Assay [9] in a line: basal MM1S mitochondrial membrane potential changes, profiling panel, cell-based, JC-1 fluorescence, 24 h, 100 nL compound (AID 1170). Further: test concentration not given here. The conditions noted are these: higher = more signal.
The nature of assay [10]: A549 lung cancer cell viability effects, profiling panel, resazurin fluorescence, 24 h, PK04 Diversity Set (AID 1171). Further: test concentration not given here. The conditions noted are these: higher = more signal, called active from +8 up or from −8 down. Background: The colour change of resazurin is a common sign of viable cells or microbes.
The nature of assay [11]: HepG2 liver cancer cell viability effects, profiling panel, resazurin fluorescence, 24 h, PK04 Diversity Set (AID 1172). Further: test concentration not given here. As to conditions: higher = more signal.
Assay [12] is described as follows: basal S. cerevisiae growth modulation, no modifier, primary screen, OD600, strain BY4716, 24 h, basal condition (AID 1173). The conditions noted are these: OD600, 24 h, higher = more signal, called active from +8 up or from −8 down.
Assay [13] can be described thus: MM1S myeloma cell viability, profiling panel, resazurin fluorescence, basal, 24 h, PK04 Diversity Set (AID 1174).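 Further: MM1S multiple myeloma cell line; test concentration not given here.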 The conditions noted are these: higher = more signal, called active from +8 up or from −8 down.
In assay [14] the target is Dihydroorotate dehydrogenase (quinone), mitochondrial (Plasmodium falciparum (isolate 3D7)) (UniProt Q08210). Briefly: PfDHODH enzyme inhibitors, primary screen, biochemical, C-terminal His tag, absorbance 600 nm (AID 1175).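 Further: recombinant parasite enzyme with a five histidine tag at its C terminus; test concentration not given here.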 As to conditions: DCIP absorbance 600 nm, higher = more signal, called active from +8 up or from −8 down.
The nature of assay [15]: P. aeruginosa biofilm formation inhibitors, primary screen, strain PAO1, LB-PBS medium, absorbance 600 nm (AID 1176). Further: test concentration not given here. The conditions noted are these: P. aeruginosa PAO1 growth/biofilm, A600, 12 h; higher = more signal.
A short description of assay [16]: S. cerevisiae RM11-1a growth modifiers, primary screen, strain RM11-1a, OD600, basal, 24 h (AID 1177).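 Further: cultures grown under basal conditions with no added stressor; test concentration not given here.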 As to conditions: OD600, 24 h, higher = more signal, called active from +8 up or from −8 down.
Assay [17] can be described thus: E. coli acrAB mutant growth effects, primary screen, E. coli filamentation inducers, strain DRC39, OD650, 24 h (AID 1178).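 Further: growth measured as culture turbidity by optical density at 650 nm; test concentration not given here.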 As to conditions: higher = more signal, called active from +8 up or from −8 down.
Assay [18] is described as follows: E. coli acrAB mutant growth effects, primary screen, E. coli filamentation inducers, strain DRC39, OD650, 48 h (AID 1179).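 Further: screen aims at cell division blockers that make cells filament.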 The conditions noted are these: E. coli DRC39 delta-acrAB growth, higher = more signal, called active from +8 up or from −8 down.
Assay [19] can be described thus: RPMI8226 myeloma cell viability, profiling panel, resazurin fluorescence, basal, 24 h, PK04 Diversity Set (AID 1180).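 Further: RPMI8826 multiple myeloma cell line at 5000 cells per well; test concentration not given here.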 As to conditions: higher = more signal.
In assay [20] the target is E3 ubiquitin-protein ligase XIAP (Homo sapiens) (UniProt P98170). Nature of the assay: XIAP binders, primary screen, biophysical, small-molecule microarray, fluorescence 635 nm (AID 1181).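 Further: score merges 667 nm emission and signal to noise over triplicate slides.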 The conditions noted are these: small-molecule microarray binding, higher = more signal.
Sequence of E3 ubiquitin-protein ligase XIAP (Homo sapiens) (P98170 whole entry, looked up): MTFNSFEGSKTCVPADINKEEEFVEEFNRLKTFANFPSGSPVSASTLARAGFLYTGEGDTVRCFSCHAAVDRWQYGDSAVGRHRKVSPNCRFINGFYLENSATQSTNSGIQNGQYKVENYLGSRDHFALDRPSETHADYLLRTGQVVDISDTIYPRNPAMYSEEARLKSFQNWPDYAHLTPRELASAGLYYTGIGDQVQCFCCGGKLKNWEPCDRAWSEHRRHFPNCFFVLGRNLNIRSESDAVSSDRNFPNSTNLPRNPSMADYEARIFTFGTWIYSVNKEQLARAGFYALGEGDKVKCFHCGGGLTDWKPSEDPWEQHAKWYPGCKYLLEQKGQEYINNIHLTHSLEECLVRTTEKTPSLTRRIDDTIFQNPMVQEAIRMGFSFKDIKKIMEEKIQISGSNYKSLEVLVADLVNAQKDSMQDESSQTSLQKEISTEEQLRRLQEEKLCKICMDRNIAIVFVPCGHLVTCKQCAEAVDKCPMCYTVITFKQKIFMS

Sequence of Dihydroorotate dehydrogenase (quinone), mitochondrial (Plasmodium falciparum (isolate 3D7)) (Q08210 whole entry, looked up): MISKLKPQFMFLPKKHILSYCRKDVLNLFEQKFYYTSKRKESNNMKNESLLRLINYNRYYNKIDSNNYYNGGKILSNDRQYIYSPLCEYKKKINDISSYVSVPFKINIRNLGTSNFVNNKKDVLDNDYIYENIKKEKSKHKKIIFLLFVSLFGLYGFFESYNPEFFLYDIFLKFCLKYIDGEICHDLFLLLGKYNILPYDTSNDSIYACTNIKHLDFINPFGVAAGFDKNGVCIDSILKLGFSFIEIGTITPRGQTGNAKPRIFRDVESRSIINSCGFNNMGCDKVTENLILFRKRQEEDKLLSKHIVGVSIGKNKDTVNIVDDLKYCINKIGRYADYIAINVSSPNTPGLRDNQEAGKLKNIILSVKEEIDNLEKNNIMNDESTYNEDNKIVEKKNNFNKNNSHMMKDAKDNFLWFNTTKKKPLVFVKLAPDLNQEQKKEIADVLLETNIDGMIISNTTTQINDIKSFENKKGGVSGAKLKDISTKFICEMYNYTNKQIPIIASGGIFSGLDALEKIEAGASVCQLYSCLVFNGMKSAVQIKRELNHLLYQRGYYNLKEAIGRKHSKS

`CCOC(=O)C1=CC[C@@H](c2ccccc2)N(S(=O)(=O)c2ccc(C)cc2)C1`: the z-score in assay [1] is -0.747; in assay [2], -0.384; in [3], -0.165; in [4] it was -1.22; in assay [5], -1.62; in assay [6], 0.546. In addition, the z-score in assay [7] was -1.07 (inactive); in assay [8], 0.84; in [9] it was -0.977; in [10], -0.145 (inactive); in assay [11], -0.842; in [12] it was 1.39 (inactive). In addition, the z-score was -1.31 (inactive) in [13]; 0.465 (inactive) in [15]; 1.82 (inactive) in assay [16]; -0.866 (inactive) in assay [17]; -0.869 (inactive) in assay [18]; -2.53 in assay [19]. The figures for the composite z-score in assay [14] and in [20] were 0.806 (inactive) and 0.0975, respectively.

With `COC(=O)C(CC#Cc1ccc2c(c1)[C@]1(C(=O)N2)[C@H](C(=O)O)[C@H]2C(=O)O[C@H](c3ccccc3)[C@H](c3ccccc3)N2[C@@H]1c1ccccc1OCCO)C(=O)OC`, the z-score in assay [1] is -0.045; in assay [2], -0.182; in assay [3], -0.219; in assay [4], -3.26; in assay [5], -4.09; in assay [6] it was -2.93. Moreover, the z-score was -0.236 (inactive) in [7]; -0.441 in assay [8]; -1.98 in assay [9]; -0.327 (inactive) in assay [10]; 0.289 in assay [11]; -0.307 (inactive) in assay [12]. Moreover, the z-score in assay [13] was 0.0819 (inactive); in [15], 2.07 (inactive); in [16], 2.55 (inactive); in [17] it was 0.698 (inactive); in assay [18], 0.202 (inactive); in assay [19] it was -4.42. The composite z-score is -18.9 (active) in assay [14] and -0.0673 in [20].

For the compound `[N-]=[N+]=NCc1ccccc1C[C@@]1(C(N)=O)N=C(c2ccc(OCCCO)cc2)O[C@@H]1c1ccccc1CN=[N+]=[N-]`, the z-score was 0.703 in [1]; -0.323 in [2]; 1.42 in assay [3]; -1.25 in [4]; -3.08 in [5]; 1.18 in assay [6]. Further, the z-score in [7] was -0.301 (inactive); in assay [8], -1.1; in [9], -0.422; in assay [10], -0.136 (inactive); in assay [11] it was 0.717; in [12] it was -1.43 (inactive). Further, the z-score in [13] was -0.833 (inactive); in assay [15] it was 0.261 (inactive); in [16] it was 0.835 (inactive); in [17] it was 0.178 (inactive); in assay [18] it was 0.041 (inactive); in assay [19], 0.0178. The values for the composite z-score in [14] and in assay [20] were -11.6 (active) and 0.0049, respectively.

In the case of `COC(=O)[C@@]1(Cc2ccc(F)cc2)[C@H]2c3cc(C(=O)N4CCCC4)n(CCc4c[nH]c5ccc(OC)cc45)c3C[C@H]2CN1C(=O)c1ccccc1`, the z-score in assay [1] was -2.28; in [2], 0.787; in [3], -0.906; in assay [4], -2.13; in assay [5], -4.1; in assay [6] it was 1. The z-score was -1.33 (inactive) in assay [7]; -0.917 in assay [8]; -2 in [9]; -1.63 (inactive) in assay [10]; -0.946 in assay [11]; 0.813 (inactive) in assay [12]. The z-score in assay [13] was -2.53 (inactive); in [15], 3.29 (inactive); in [16], 0.622 (inactive); in assay [17], -0.137 (inactive); in assay [18], -0.72 (inactive); in assay [19] it was -3.36. In addition, the composite z-score was -3.91 (inactive) in assay [14] and 0.498 in assay [20].

With `CC(=O)n1cc(C(O)C2C=CC3C(=O)N(Cc4ccccc4)C(=O)C3N2n2cnnc2)c2ccccc21` (stereo not given), the z-score in assay [1] is -0.919; in assay [2], -0.0245; in [3] it was -0.392; in assay [4] it was -1.12; in assay [5] it was 0.125; in [6], -1.07. Further, the z-score in assay [7] was -0.623 (inactive); in assay [8] it was 0.563; in [9], -0.321; in assay [10], -0.756 (inactive); in assay [11] it was -0.227; in assay [12], 0.319 (inactive). The z-score in [13] was -0.929 (inactive); in assay [15] it was -0.514 (inactive); in assay [16], -0.371 (inactive); in assay [17], -1.34 (inactive); in assay [18], -1.4 (inactive); in assay [19], -1.27. Also, the figures for the composite z-score in assay [14] and in assay [20] were -0.351 (inactive) and 0.764, respectively.

With `COC1(C)CN(Cc2ccccc2Br)[C@H](/C=C/c2ccccc2)[C@H](Cc2ccccc2)O1` (stereo not given in full), the z-score in [1] was 0.411; in [2], 1.2; in [3], 0.875; in [4], -0.245; in [5], -0.0348; in assay [6] it was -0.545. The z-score was -0.35 (inactive) in assay [7]; -0.19 in [8]; -0.861 in assay [9]; 0.494 (inactive) in assay [10]; 1.1 in assay [11]; -0.138 (inactive) in assay [12]. The z-score in assay [13] is 0.832 (inactive); in [15], 0.331 (inactive); in assay [16], 0.44 (inactive); in assay [17], 0.531 (inactive); in assay [18], 0.523 (inactive); in [19], 1.2. Moreover, the composite z-score in assay [14] was -0.167 (inactive); in [20], -0.102.

Regarding `C[C@]1(C(=O)NCCN2CCOCC2)c2ccccc2C(=O)N(Cc2ccc(OC(F)(F)F)cc2)[C@H]1c1ccc(CO)cc1`, the z-score was 0.742 in assay [1]; -0.352 in [2]; 0.342 in [3]; -0.285 in assay [4]; 0.0667 in assay [5]; 3.08 in [6]. The z-score in assay [7] was -0.446 (inactive); in assay [8], -0.275; in assay [9], -0.609; in [10] it was 0.354 (inactive); in assay [11] it was 0.209; in [12] it was -0.427 (inactive). Moreover, the z-score was -0.191 (inactive) in assay [13]; 0.0435 (inactive) in assay [15]; -0.393 (inactive) in assay [16]; 0.815 (inactive) in assay [17]; 0.121 (inactive) in [18]; 0.206 in [19]. The composite z-score is -0.277 (inactive) in assay [14] and -0.0663 in [20].

For the compound `CCCN1C(=O)[C@]2(Cc3ccccc3)N=C(c3ccc(OCCCO)cc3)O[C@@H]2c2ccccc21`, the z-score in assay [1] was 0.0649; in [2] it was 0.932; in assay [3], -1.26; in [4], -1.26; in [5], -4.03; in assay [6], 0.596. Further, the z-score was 2.77 (inactive) in assay [7]; -1.21 in [8]; -1.1 in [9]; -0.593 (inactive) in assay [10]; 0.734 in assay [11]; -1.94 (inactive) in assay [12]. For the same compound, the z-score is -0.753 (inactive) in assay [13]; -0.0963 (inactive) in assay [15]; 0.931 (inactive) in [16]; 0.94 (inactive) in assay [17]; 0.718 (inactive) in [18]; -1.13 in assay [19]. Further, the composite z-score in [14] is -0.42 (inactive); in [20] it was 0.108.

Turning to `O=C1C2C=CC(C(O)c3cc(C(F)(F)F)cc(C(F)(F)F)c3)N(Nc3ccc([N+](=O)[O-])cc3)C2C(=O)N1c1ccccc1` (stereo not given), the z-score in assay [1] is -1.61; in assay [2], 0.294; in assay [3], -3.51; in assay [4], -2.62; in [5], -4.06; in [6], -0.982. Further, the z-score in [7] is -0.699 (inactive); in assay [8], -1.03; in [9] it was -1.99; in assay [10] it was -0.0362 (inactive); in [11] it was -0.566; in [12] it was 0.55 (inactive). The z-score in assay [13] is -0.683 (inactive); in assay [15] it was 1.07 (inactive); in [16] it was 0.565 (inactive); in assay [17] it was -2.26 (inactive); in [18], -1.25 (inactive); in assay [19], -2.18. Besides, the composite z-score is 0.665 (inactive) in [14] and 0.29 in assay [20].

Values taken from PubChem BioAssay.
